Survival data for 93 molecules are collected here from PubChem BioAssay AID463173 (ICCB-Longwood Screening Facility, Harvard Medical School, 2010).

SMILES strings stand for the structures. Among all 52,000 compounds or so, about 4,300 (8.3%) were called active. The sample as a whole holds a higher share of actives than the screen did. Unmarked numbers belong to inactive results. Rule as the data show it: active = survival mostly below about 52% (no sharp cut-off); inactive = mostly above about 56%.

This experiment concerns DeltatarO mutant. The experiment is described as follows: growth inhibition of S. aureus wild type versus tarO mutant, primary screen, teichoic acid synthesis inhibitors, RN4220, OD600 (AID 463173). The note with it: OD600, 18 h, active compounds read low, screened at 18.75 µg/mL (by protocol).
For `CCCCOc1ccccc1C(=O)Nc1onc2c1CCCC2`, the survival is 55%. As for `COc1ccc(Cl)cc1NC(=O)CSc1ccc(-c2sc(C)nc2C)nn1`, the survival was 105%. With `COc1ccc(C(=O)Nc2c(C(=O)c3ccccc3)oc3ccccc23)cc1`, the survival was 72%. For the molecule `CCCCSCc1ccc(C(=O)O)o1`, the survival is 77%. The same measure for `COC(=O)c1ccccc1N(C)S(=O)(=O)c1cc2c3c(c1)CC(=O)N3CCC2`: 78%; for `Cc1ccc(N2CC(NC(=O)c3cccc(Cl)c3)CC2=O)cc1C` (stereo not drawn): 75%. Then `O=C(Oc1cccc2cccnc12)c1ccccc1`, with 2% (active); and `Cc1nc2ccccc2c(=O)n1CC(C)C`, with 64%. Turning to `Cc1ccc(OCCCC(=O)Nc2ccc3c(c2)OCO3)cc1`, the survival is 100%. Take `COc1ccc(Cl)cc1C(=O)Nc1ccc2nc(Nc3cccc(Cl)c3)cc(C)c2c1`: the survival was 93%. The same measure for `CCCOc1ccc(-c2cccc(NS(=O)(=O)c3cc(OC)ccc3OC)c2)nn1`: 99%. In the case of `Cc1nc2sc(C(=O)Nc3ccc(F)cc3)c(N)c2c(-c2ccc(Br)cc2)c1C(=O)Nc1ccc(Cl)cc1`, the survival is 80%. The same measure for `COc1cccc(NC(=O)Cn2cc(S(=O)(=O)Cc3ccccc3F)c3ccccc32)c1`: 78%; for `COc1ccccc1-n1nc(-c2ccccc2)c2cnc3cc(C(F)(F)F)ccc3c21`: 81%; for `CCOC(=O)c1c(NC(=O)c2cc(OC)c(OC)c(OC)c2)sc2c1CCCC2`: 81%. Turning to `Cc1ccc(-c2nnc(SC(C)C)n2-c2ccccc2)cc1`, the survival is 100%. With `O=C(O)CSc1nc2c(c(C(F)(F)F)n1)CCc1ccccc1-2`, the survival is 96%. With `CCCSc1ncc(Cl)c(C(=O)Nc2sc3c(c2C(=O)OC)CCCC3)n1`, the survival was 53%.

As for `O=C(COc1ccccc1Cl)Nc1nc(-c2ccc(F)cc2)ns1`, the survival is 55%.

`COc1ccc(-n2ncc(C(=O)N3CCN(C(=O)c4ccco4)CC3)c2C2CCN(C(=O)OC(C)(C)C)CC2)cc1`: the survival is 86%. The same measure for `CCOc1cc2sc(N3CCC(C(=O)Nc4ccc(CC)cc4)CC3)nc2cc1Br`: 86%; for `CCOc1ccc(-c2cn3c(n2)sc2cc(C(=O)NCCc4ccc(OC)c(OC)c4)ccc23)cc1`: 49% (active); for `O=C(CSc1nc2ccsc2c(=O)n1Cc1ccccc1F)NCc1ccccc1`: 122%. The same measure for `CCN(c1cc(C)cc(C)c1)S(=O)(=O)c1nnc(NC(=O)c2cccc(F)c2)s1`: 37% (active).

As for `O=C(c1noc2c1CCCCC2)N1CCN(c2cccc(C(F)(F)F)c2)CC1`, the survival was 0% (active). On to `CN1CCN(S(=O)(=O)c2cccc(S(=O)(=O)c3ccc(Cl)c(Cl)c3)c2)CC1`, for which the survival was 102%.

As for `CCc1ccc(NC(=O)Cn2c(C(=O)OC)cc3oc(C)cc32)cc1`, the survival is 65%. Consider `CC(C)C(=O)Nc1nnc(S(=O)(=O)N2CCc3ccccc32)s1`, for which the survival is 78%. Turning to `Cc1ccccc1-c1noc(CCC(=O)Nc2cccc(C)c2C)n1`, the survival was 88%. Take `COc1ccc(CNC(=O)CCCCCn2c(=O)[nH]c3ccccc3c2=O)cc1`: the survival is 86%. For `N#CC(=C1CCN(Cc2ccccc2)CC1)c1ccccc1`, the survival is 85%. The same measure for `C/C(=N\N=C1/NC(=O)C(CC(=O)O)S1)c1ccc(C)o1` (stereo not drawn): 101%. `Cc1ccc(S(=O)(=O)c2cn(CC(=O)Nc3ccc4c(c3)OCO4)c3ccc(F)cc3c2=O)cc1`: the survival is 69%. Take `C#CCn1c(COc2ccccc2C)nc2ccccc21`: the survival was 111%.

Regarding `Cc1ccc(NC(=O)CSc2nc3ccc(Br)cc3[nH]2)c(C)c1`, the survival is 42% (active).

Regarding `Cc1cccc(NC(=O)CS(=O)(=O)c2nc(-c3ccccc3)cn2-c2cccc(Cl)c2)c1C`, the survival was 63%. Take `COc1cccc2c1Oc1nc(-c3ccccc3)nc(SCC(=O)Nc3ccccc3)c1C2`: the survival is 81%. Turning to `CCOc1ccc(NC(=O)CSc2nccn2Cc2ccco2)cc1`, the survival is 91%. Consider `CCOc1ccc(NC(=O)c2cc3cc4ccc(C)cc4nc3o2)cc1`, for which the survival is 83%. Turning to `Cc1cccc(-n2cc(-c3ccccc3)nc2SCC(=O)Nc2ccccc2Cl)c1`, the survival was 115%. As to `CN(C)c1ccc(CNC(=O)c2ccc(Cn3c(=O)c4cccn4c4cccnc43)cc2)cc1`, the survival is 60%.

For the molecule `Cc1ccc(NC(=O)c2oc3ccc(S(=O)(=O)N4CCCCCC4)cc3c2C)cc1Cl`, the survival was 86%. In the case of `CCOc1ccc(C2Nc3ccccc3-c3nnc(SCc4ccccc4)nc3O2)cc1OC` (stereo not drawn), the survival is 50%.

As for `COc1ccc(C)cc1NC(=O)N(Cc1ccc(C)o1)C1CCN(C(C)=O)CC1`, the survival is 8% (active). The same measure for `CC(C)c1ccc(-c2noc(C3CCCN(C(=O)c4ccccc4)C3)n2)cc1` (stereo not drawn): 86%; for `CCc1ccc(NCc2cc3cc4c(cc3n(CC(=O)Nc3ccc(Cl)cc3)c2=O)OCO4)cc1`: 135%. Regarding `Cc1ccc(Cn2cc3c(n2)-c2c(oc(C(=O)Nc4ccc(F)cc4F)c2C)CC3)cc1`, the survival was 85%. As for `Oc1ccccc1-c1nnc(SCc2ccccc2)o1`, the survival was 86%.

For the molecule `O=C(Nc1ccc(F)cc1)Nc1ccc2snnc2c1`, the survival is 19% (active).

As to `Cc1noc(/C=C/c2ccco2)c1S(=O)(=O)N1CCC(C(=O)Nc2ccc(F)c(Cl)c2)CC1`, the survival was 100%. As to `COC(=O)c1ccc(-n2nnc(-c3nc(-c4ccc5c(c4)OCO5)no3)c2C)cc1`, the survival is 82%. Turning to `O=S(=O)(Nc1cccc(C(F)(F)F)c1)c1ccc(-c2cnc(C3CC3)o2)cc1`, the survival was 91%. With `CCOC(=O)Cc1ccc(NC(=O)N2CCC(CN3CCC(C)CC3)CC2)cc1`, the survival is 81%. Consider `CCN(CC)S(=O)(=O)c1ccc2c(c1)c(=O)c(C(=O)NCCc1ccccc1)cn2C`, for which the survival is 85%. Then `Cc1cc(NC(=O)c2ccc3c(c2)N(Cc2cccc(Cl)c2)C(=O)c2ccccc2S3(=O)=O)ccc1Br`, with 90%; and `Cc1ccc(C)c(NC(=O)CSc2ncc(S(=O)(=O)c3ccc(C)c(Cl)c3)c(=O)[nH]2)c1`, with 66%; and `O=C(Nc1ccc(-c2nc3cc(NC(=O)c4ccccc4Cl)ccc3o2)cc1)c1ccccc1Cl`, with 83%. Then `Cc1ccc(S(=O)(=O)N(CC(O)Cn2c3ccccc3c3ccccc32)c2cccc(C(=O)NCCO)c2)cc1` (stereo not drawn), with 56%; and `CC(=O)Nc1ccc2nc3c(=O)[nH]c(=O)[nH]c3nc2c1`, with 72%. `CC(=O)c1cccc(N(C(=O)Cn2nnc3ccccc32)C(C(=O)NCc2ccccc2)c2ccc(F)cc2)c1` (stereo not drawn): the survival was 85%. Regarding `COc1ccc(NC(=O)CCNS(=O)(=O)c2cccc3nonc23)cc1`, the survival was 50% (active). The same measure for `CCOc1ccc(Br)cc1CNCCSc1nnnn1-c1ccccc1`: 23% (active); for `COc1ccc2c(c1)c(CC(=O)Nc1cc(C)c(OC)c(C)c1)c(C)n2C(=O)c1ccc(Cl)cc1`: 71%. The same measure for `COC(=O)c1ccccc1NC(=O)c1nc(S(=O)(=O)Cc2ccccc2F)ncc1Cl`: 110%; for `CCOC(=O)C1CCN(C(=O)c2c(C)nn(-c3ccc(F)cc3)c2-n2cccc2)CC1`: 66%. Regarding `CN(Cc1ccccc1)S(=O)(=O)c1ccc(F)c(C(=O)Nc2ccccc2C(F)(F)F)c1`, the survival is -5% (active).

With `Fc1ccc(Nc2ncnc3c2nc2n3CCCCC2)c(F)c1`, the survival is 55%. On to `CCOc1ccc(CNC(=O)c2cc3ccccn3n2)cc1`, for which the survival was 52% (active). On to `Cc1cccc(OCCCCn2c(C3CC(=O)N(c4ccc(C)cc4C)C3)nc3ccccc32)c1` (stereo not drawn), for which the survival is 47%. On to `CCOC(=O)CSc1nc2c(sc3ccccc32)c(=O)n1CCO`, for which the survival is -5% (active). Then `Cc1cc(C)cc(-n2c(SCC(N)=O)nc3c(oc4ccccc43)c2=O)c1`, with 97%.

On to `COc1ccc(/C=C(\C#N)c2nc3ccccc3n2C)c(OC)c1`, for which the survival was 29% (active).

In the case of `COc1cccc2cc(-c3cn4c(n3)sc3cc(F)ccc34)c(=O)oc12`, the survival is 60%. Regarding `COc1ccccc1NC(=O)C1=C(C)Nc2c(C(=O)Nc3cccc(C)c3)cnn2C1c1ccccc1Cl` (stereo not drawn), the survival was -5% (active). For `O=C(Nc1ccc2c(c1)CCC2)C1CCN(c2ccc(S(=O)(=O)N3CCCC3)cc2)CC1`, the survival was 103%. For `CCOC(=O)N1CCC(NC(=O)c2cnn(-c3ccc(OC)cc3)c2C2CCN(C(=O)OC(C)(C)C)CC2)CC1`, the survival was 84%. For the molecule `COc1ccc(CNC(=O)CCCn2nc(C)c3c(C)n(-c4ccc(C)cc4)nc3c2=O)cc1OC`, the survival was 74%. For the molecule `COc1ccc2cc3cc(C(=O)N4CCN(c5cccc(C(F)(F)F)c5)CC4)sc3nc2c1`, the survival was 119%. As for `CCc1ccccc1NC(=O)CCS(=O)(=O)c1cccc2nonc12`, the survival was 74%.

Take `CCc1cccc(C)c1NC(=O)C1CCN(c2nn3c(=O)cc(C)nc3s2)CC1`: the survival was 119%. The same measure for `Cc1ccc(CNC(=O)Cn2c(SCC(=O)Nc3ccc(F)cc3)nc3ccccc32)cc1`: 126%; for `COc1ccc(CCNC(=O)c2ccc3c(c2)N(Cc2cc(C)ccc2C)C(=O)c2ccccc2S3=O)cc1OC` (stereo not drawn): 70%. For `Cc1cccc(-c2nc3scc(CCNS(=O)(=O)c4ccc5c(c4)OCCO5)n3n2)c1`, the survival is 85%. Consider `Cc1cccc(C)c1OCC(=O)Nc1nonc1-c1ccc(Br)cc1`, for which the survival was 41% (active). With `COC(=O)c1c(NC(=O)COc2ccc(C)cc2Br)sc2c1CCCC2`, the survival is 61%. As to `COc1cc(/C=C/c2nc(C#N)c(NC3CCCCC3)o2)cc(OC)c1OC`, the survival was 32% (active).

For `CCN(CC)c1ccc(-c2nc(-c3ccncc3)no2)cc1[N+](=O)[O-]`, the survival is 79%. Regarding `CCSc1ncc(Cl)c(C(=O)Nc2nc3ccc(Cl)cc3s2)n1`, the survival is 100%.

Turning to `Cc1ccc(Nc2c(-c3ccc(C)s3)nc3ccccn23)cc1`, the survival was 31% (active). Regarding `O=C(O)c1c(-c2ccccc2)oc2ccc(OCc3c(F)cccc3Cl)cc12`, the survival is 29% (active). With `CC(=O)c1cccc(NC(=O)C2CCN(c3ncnc4c3nc3n4CCCCC3)CC2)c1`, the survival is 84%. Turning to `Cn1cnc(S(=O)(=O)N2CCC(C(=O)Nc3ccc(C#N)cc3)CC2)c1`, the survival was 107%. With `CC1CCN(S(=O)(=O)c2ccc3nc(N4CCN(c5ccccc5)CC4)ccc3c2)CC1`, the survival was 78%.
